In the library only some 4.2% were active in any assay of this set; here they are far more common.
Wnt act: Wnt/beta-catenin pathway activation. Wnt/beta-catenin reporter cell assay, activator, plate reader. activation, % at 9.35 µM. 1.2% of 300,000 active. AID 743398; in the data active = activation above about 30%, passing the limit was not always enough
MITF TRPM1 HTS: activators of MITF-driven TRPM1 promoter activity in SK-MEL-5 cells; SK-MEL-5 TRPM1-promoter luciferase, 24 h; % of positive control, neutral wells = 0; activation, % at 12.5 µM; 0.75% of 300,000 active;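 active = mean activation of at least 80% with every replicate also reaching 80%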
esBAF inh: inhibitors of esBAF chromatin remodeling in mouse ES cells; Bmi1-luciferase knock-in reporter, 24 h; 100% = twice the neutral-well signal; reporter increase, % at 12.5 µM; 2% of 350,000 active; in the data active = activation above about 40%;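 note: a rise in the Bmi1 reporter signal indicates esBAF inhibition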
FXN GAA850 act: activators of GAA850 frataxin (FXN) promoter | HEK293 lucGAA850 FXN promoter luciferase reporter, 24 h; percent of 10 µM SAHA response | activation, % at 6 µM | 0.56% of 360,000 active | AID 540364;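 active = activation above the average of all compounds screened plus 3 SD, cutoff fixed separately per campaign, cut at about 7.5% in these data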
AHR activator: activators of human aryl hydrocarbon receptor. P35869. AHR-responsive luciferase reporter cells, luminescence. activation, % at 5 µM. 2.5% of 320,000 active. AID 2796; in the data active = activation above about 47%
Target sequence (P35869 whole entry, looked up): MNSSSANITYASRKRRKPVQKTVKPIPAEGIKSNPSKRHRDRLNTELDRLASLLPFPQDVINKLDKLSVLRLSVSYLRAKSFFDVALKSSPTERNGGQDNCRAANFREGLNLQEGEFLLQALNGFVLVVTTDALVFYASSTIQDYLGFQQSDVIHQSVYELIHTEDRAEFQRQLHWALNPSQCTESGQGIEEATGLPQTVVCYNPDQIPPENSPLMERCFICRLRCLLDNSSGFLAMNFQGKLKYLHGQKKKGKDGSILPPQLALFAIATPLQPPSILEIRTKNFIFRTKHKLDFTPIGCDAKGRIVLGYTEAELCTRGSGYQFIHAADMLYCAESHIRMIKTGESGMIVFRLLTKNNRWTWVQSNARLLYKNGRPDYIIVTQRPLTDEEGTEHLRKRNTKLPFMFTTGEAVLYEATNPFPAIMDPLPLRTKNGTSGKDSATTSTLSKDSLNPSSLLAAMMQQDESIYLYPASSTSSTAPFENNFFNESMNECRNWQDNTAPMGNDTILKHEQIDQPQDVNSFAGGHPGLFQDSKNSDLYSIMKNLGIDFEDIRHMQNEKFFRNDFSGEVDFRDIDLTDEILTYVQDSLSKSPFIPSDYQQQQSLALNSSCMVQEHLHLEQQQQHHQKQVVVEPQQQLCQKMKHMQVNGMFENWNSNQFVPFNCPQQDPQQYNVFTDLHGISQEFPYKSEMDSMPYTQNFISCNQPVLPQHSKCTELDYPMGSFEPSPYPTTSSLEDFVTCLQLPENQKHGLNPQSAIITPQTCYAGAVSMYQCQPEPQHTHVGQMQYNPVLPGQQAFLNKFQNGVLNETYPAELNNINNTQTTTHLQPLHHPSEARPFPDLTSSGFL
A number is an active result; i = inactive; nt = not tested or not shown.

SMILES	Wnt act	MITF TRPM1 HTS	esBAF inh	FXN GAA850 act	AHR activator
CCC(=O)Nc1ccc2c(c1)C(=O)N(C)C[C@H](OC)[C@H](C)CN(C(=O)c1ccncc1)[C@H](C)CO2	nt	nt	i	nt	nt
c1ccc(CSc2ccc(-c3cccnc3)nn2)cc1	i	89	59	i	i
COc1ccc(-c2csc(NC(CO)c3nc4ccccc4n3CCOCCO)n2)cc1 (configuration not stated)	i	i	i	i	i
CCCCc1nc2cc(C(=O)N3CCC(OCCOC)CC3)ccc2o1	i	i	i	i	i
Cn1nc(C(=O)Nc2cc(Cl)ccc2N2CCCC2)c2ccccc2c1=O	i	i	i	i	63.7
Nc1ccc2nc(CCc3ccccc3)[nH]c2c1	i	i	nt	i	i
CS(=O)(=O)c1ccc(-c2sc3ccccc3c2C(=O)N2CCN(c3ccc(F)cc3)CC2)cc1	45	94	i	i	i
CO[C@@H]1CN(C)C(=O)c2cc(NC(=O)C3CC3)ccc2OC[C@H](C)N(C(=O)c2ccncc2)C[C@H]1C	nt	nt	i	nt	nt
CSc1ccccc1C(=O)Nc1nc2ccccc2[nH]1	i	i	i	i	68
Cc1cccc(NC(=O)c2cc(-c3cc(C)cc(C)c3O)n[nH]2)c1	i	i	i	i	66
Cc1ccc(Nc2n[nH]c(C)c2[N+](=O)[O-])cc1	45.3	96.4	nt	i	i
CCc1ccc(C#CC2=CC(=O)CC(C)(C)C2)cc1	i	nt	61	i	nt
CO[C@H]1CN(C)C(=O)c2cc(C#N)ccc2OCC[C@@H]2CC[C@@H](OC)[C@H](CN(C)C(=O)[C@@H]1C)O2	nt	nt	i	nt	nt
Cc1cc(/C=N/NC(=O)c2ccccc2F)c(C)n1-c1ccccc1	52	97	nt	i	i
COc1c2c(nc3occc13)C(CC=C(C)C)(OC)C(OC(C)=O)CC2 (configuration not stated)	nt	i	i	i	72.5
COc1ccc(F)cc1C(=O)C1CCCN(Cc2cccn2-c2cccnc2)C1 (configuration not stated)	i	i	i	i	52.2
Fc1ccc(N/N=C/c2cccnc2)c(F)c1	i	i	nt	i	i
Cn1cccc1C(=O)NCCc1ccc(Cl)cc1	i	114	57	i	i
O=C(N=Nc1c(O)[nH]c2ccccc12)c1cccs1	35	i	nt	i	i
CCCCNc1c(-c2ccc(SC(C)CC)cc2)nc2cnccn12 (configuration not stated)	nt	i	i	i	48.2
COc1ccc(/C=C2/SC(=S)N(CCCC(=O)Nc3cccc(O)c3)C2=O)cc1	i	i	i	i	i
O=c1cc(-c2cccc(Cl)c2)oc2cccc(O)c12	i	i	i	i	i
CCOC(=O)c1ccc(-c2c(-c3ccccc3OC)sc3cc4c(cc23)OCO4)cc1F	i	i	i	i	48.5
O=C(NCCc1ccccc1)c1cnc2ccccc2n1	45	85	i	i	i
O=C(CN1CCOCC1)N1CC[C@@H]2[C@H]1c1cc(-c3ccccc3)ccc1N[C@@H]2CO	nt	nt	i	nt	nt
SMILES	Wnt act	MITF TRPM1 HTS	esBAF inh	FXN GAA850 act	AHR activator
CC[C@]12c3[nH]c4ccccc4c3CCN1C(=O)C(CC(=O)NC(C)(C)C)C[C@@H]2C(=O)N1CCN(C(=O)C2CC2)CC1 (some centres not stated)	i	i	i	i	i
O=S(=O)(Nc1cccc(-c2ccc(N3CCCCCC3)nn2)c1)c1ccc(C(F)(F)F)cc1	i	i	56	i	i
N#C[C@@H]1[C@@H](c2ccc(C#CC3CCCCC3)cc2)[C@@H](CO)N1C(=O)Cc1ccccn1	nt	nt	i	nt	nt
Cc1cccc(-n2cnc3sc(C)c(C)c3c2=O)c1	i	nt	i	i	i
O=C(N/N=C/C(Br)=C\c1ccccc1)c1cccs1	126	nt	nt	i	i
CCc1nnc(NC(=O)COc2ccc3c(c2)OCO3)s1	i	i	i	i	i
O=C(O)C[C@@H]1C[C@H]2c3cc(NC(=O)CC4CC4)ccc3O[C@H]2[C@@H](CO)O1	nt	nt	i	nt	nt
Cc1ccc(NC(=O)c2cc(-c3cccc(O)c3)on2)cc1C	i	i	49.0	i	i
COc1ccc2[nH]c(C(=O)Nc3ccc(F)cc3Br)cc2c1	i	nt	nt	i	49.9
Brc1cccc(-c2nc3ccc(Br)cn3c2Cc2ccsc2)c1	i	nt	62.7	nt	nt
COc1ccc(NC(=O)N(C)C[C@@H]2Oc3ccc(NC(=O)CCN4CCOCC4)cc3CC(=O)N([C@H](C)CO)C[C@@H]2C)cc1	nt	nt	i	nt	nt
Cc1noc(C)c1S(=O)(=O)N(C)C[C@@H]1OCCCC[C@@H](C)Oc2ccc(NC(=O)Cc3ccccc3)cc2C(=O)N([C@H](C)CO)C[C@@H]1C	nt	nt	i	nt	nt
COc1cccc(-c2ccc3n(c2=O)C[C@@H]2[C@@H](CO)[C@H](C(=O)N(C)C)N(C(=O)C4CC4)[C@H]32)c1	nt	nt	i	nt	nt
COc1cc(N=Nc2cccc(S(N)(=O)=O)c2)c2ccccc2c1N	i	i	i	i	56.8

Source: PubChem BioAssay (several laboratories)
